Inconclusive results are not listed. Entries that show only a call come without a potency. Active and inactive are the calls of the source. Calls come from the whole dose curve; as a rule, active = well fitted cell-killing curve with a large enough effect; inconclusive = small, poorly fitted or top-dose-only effect, or effect the other way; inactive = flat fitted curve, though single readings scatter.
Assay: Compound cytotoxicity measured by an ATP content assay as a counter-screen for lead compounds in human astrocytes
Conditions: human astrocytes viability, ATP luminescence; series mostly up to 46.1 µM
Protocol: National Center for Advancing Translational Sciences [NCATS] Johns Hopkins University School of Medicine Florida State University Assay Overview: Many compounds can cause cytotoxicity at high compound concentrations. […] The compound cytotoxicity may also cause side effects or toxicity in human. Thus, the compound cytotoxicity needs to be measured in each cell type and each compound incubation time - same as these in the compound screening assay. The compound cytotoxicity can be measured by cell viability assays such as the ATP content assay. We use an ATP content assay kit for cell viability measurement. It measures ATP content (level) in human astrocytes using a luminescence readout that is proportional to viable cell numbers. Decrease in the luminescence signal after the compound treatment indicates reduced cell viability and cell death caused by compound treatment.
Assay Protocol Summary: The medium for astrocytes contains AM basal medium (ScienCell, Cat.# 1801), AGS (ScienCell, Cat.# 1801), 10% FBS, and 1% Pen/Strep. The ATP content assay kit (PerkinElmer, Cat.# 6016731) was used to determine cell viability. The reagent was reconstituted and prepared as described by the manufacturer. Cells were seeded in 384- or 1536-well assay plates and cultured at 37 C with 5% CO2 for 16 to 20 hours. The typical cell seeding density in the 1536-well plate assay is 350 cells/well in 3 ul medium for astrocytes in the tissue cultured treated/PDL coated plates. Compounds were added to cells and incubated for a specific time such as 6, 24, or 72 hours before addition of the reagent mixture of the ATP content assay kit at 1:1 ratio. After incubation at room temperature for 10 minutes, the luminescence intensity in assay plates was measured using a ViewLux plate reader (PerkinElmer). […] The percentage inhibitions of the decreased cell viability by small molecules were then calculated that indicate compound cytotoxicity.

| SMILES | Potency |
| --- | --- |
| O=C(c1ccccc1)c1ccc2n1CCC2C(=O)O (stereo not given) | inactive |
| C[C@H](NC(=O)C(=O)Nc1ccccc1C(C)(C)C)C(=O)N[C@@H](CC(=O)O)C(=O)COc1c(F)c(F)cc(F)c1F | inactive |
| c1ccc2[nH]c(-c3cscn3)nc2c1 | inactive |
| Oc1cc(O)cc(/C=C/c2ccc(O)c(O)c2)c1 | 8.69 µM (active) |
| O=C(/C=C/c1ccccc1)NCCO | inactive |
| CC(C(=O)O)c1ccc2c(c1)[nH]c1ccc(Cl)cc12 (stereo not given) | inactive |
| CCC(C(=O)O)c1ccc(N2Cc3ccccc3C2=O)cc1 (stereo not given) | inactive |
| CN1CC(=O)N/C1=N/C(=O)Nc1cccc(Cl)c1 | inactive |
| Cc1cc(O)c2c(c1)C(=O)c1cc(O)cc(O)c1C2=O | inactive |
| CCCCC1C(=O)N(c2ccccc2)N(c2ccc(O)cc2)C1=O (stereo not given) | inactive |
| CC(C)OC(=O)CCCC=CC[C@@H]1[C@H](C=C[C@@H](O)COc2cccc(C(F)(F)F)c2)[C@H](O)C[C@@H]1O | inactive |
| NC(=O)c1cccc2[nH]c(-c3ccc([C@H]4CCCN4)cc3F)nc12 | 5.48 µM (active) |
| Cc1ccc(C(=O)c2ccc(CC(=O)O)n2C)cc1 | inactive |
| [O-][n+]1ccccc1SSc1cccc[n+]1[O-] | 0.112 µM (active) |
| N#C/C(=C\c1ccc(O)c(O)c1)C(=O)Nc1ccccc1 | inactive |
| CO[C@H]1C(=O)[C@]2(C)[C@@H](OC)C[C@H]3OC[C@@]3(OC(C)=O)[C@H]2[C@H](OC(=O)c2ccccc2)[C@]2(O)C[C@H](OC(=O)[C@H](O)[C@@H](NC(=O)OC(C)(C)C)c3ccccc3)C(C)=C1C2(C)C | inactive |
| O=C1NC(=O)C(=Cc2ccc(-c3ccc(F)cc3)o2)S1 | inactive |
| O=c1c(-c2ccc(O)cc2)coc2cc(OC3O[C@H](CO)[C@H](O)[C@H](O)[C@H]3O)cc(O)c12 (stereo not given in full) | inactive |
| CCCCCCOc1ccccc1C(N)=O | inactive |
| Cc1[nH]c(C=C2C(=O)Nc3ccccc32)c(C)c1CCC(=O)O | inactive |

| SMILES | Potency |
| --- | --- |
| Cc1ccc(O)c(-n2nc3ccccc3n2)c1 | inactive |
| CN(C)c1cc(NC(=O)CNC(C)(C)C)c(O)c2c1C[C@@H]1C[C@H]3[C@H](N(C)C)C(=O)C(C(N)=O)=C(O)[C@@]3(O)C(=O)C1=C2O | inactive |
| O=C(Oc1ccccc1)c1cccc(C(=O)Oc2ccccc2)c1 | inactive |
| CC(C)c1ccc2oc3nc(N)c(C(=O)O)cc3c(=O)c2c1 | 2.75 µM (active) |
| CC[C@@]1(O)C[C@H](O[C@H]2C[C@H](N(C)C)[C@H](O[C@H]3C[C@H](O)[C@H](O[C@H]4CCC(=O)[C@H](C)O4)[C@H](C)O3)[C@H](C)O2)c2c(cc3c(c2O)C(=O)c2c(O)cccc2C3=O)[C@@H]1C(=O)OC | inactive |
| c1ccc(CCNc2nc(-c3ccccc3)cs2)cc1 | inactive |
| COCCn1c2c([n+](Cc3cnccn3)c1C)C(=O)c1ccccc1C2=O | 0.138 µM (active) |
| O=C(C=CC=Cc1ccc2c(c1)OCO2)N1CCCCC1 | inactive |
| Cc1nc(N)sc1-c1ccnc(Nc2ccc(N3CCOCC3)cc2)n1 | inactive |
| CC(C(=O)O)c1ccc(C(=O)c2cccs2)cc1 (stereo not given) | inactive |
| CN(C)c1ccc(C(=C2C=CC(=[N+](C)C)C=C2)c2ccccc2)cc1 | inactive |
| Nc1cc(C(F)(F)F)ccc1S | inactive |
| Cc1oncc1C(=O)Nc1ccc(C(F)(F)F)cc1 | inactive |
| CS(=O)(=O)c1ccc(-c2cn3ccccc3n2)cc1 | 8.69 µM (active) |
| Nc1ncnc2c1ncn2[C@@H]1O[C@@H](CO)[C@H](O)[C@H]1O | inactive |
| O=C(Nc1ccc(C(=O)O)c(O)c1)c1ccccc1 | inactive |
| O=C(O)c1ccccc1Nc1cccc(C(F)(F)F)c1 | inactive |
| O=C(Nc1ncc([N+](=O)[O-])s1)c1cccs1 | inactive |
| O=C1C(Cl)=C(NCCN2CCOCC2)C(=O)c2ncccc21 | 7.74 µM (active) |
| CN(C)c1ccc2cc(C(=O)N[C@@H](CCCN=C(N)CCl)C(=O)NCc3ccccc3)ccc2c1 | inactive |

Source: PubChem BioAssay AID1224861 (National Center for Advancing Translational Sciences (NCATS), 2016)
